Assay results: PubChem BioAssay (NCI)
Compounds without any hit were thinned out: in the full panel of roughly 79,000, 15% have a hit. Values without a mark were called inactive. The source made the active and inactive calls. No stated cut-off is given here; in the data, active means growth inhibition above about 70%; inactive means the rest.

Assay: NCI Yeast Anticancer Drug Screen. Data for the mec2-1 strain (AID 157)
Conditions: S. cerevisiae mec2-1 strain, hits give high values
Description: Growth inhibition of yeast strains with defined genetic alterations is measured as a screen for potential anti-cancer activity. Selected strains with alterations in DNA damage repair or cell cycle control were exposed to compounds and growth inhibition was measured relative to vehicle treated controls. The strain used in this assay is mec2-1

[1] = at 5.0 µM (retest, dose inferred, filed as 0.5)
[2] = at 50.0 µM (retest, dose inferred, filed as 5.0)

Row | Structure (SMILES) | growth inhibition [1] | growth inhibition [2] | growth inhibition (at 50.0 µM)
1 | O=C1CSC(c2ccc(Cl)cc2)N1c1ccc(-c2ccc(-n3c(-c4ccccc4)nc4ccccc4c3=O)cc2)cc1 (configuration not stated) | 2% | 63% | 47.2%
2 | CCN(CC)CCOc1ccc(-c2cc(-c3ccccc3)nc(N)n2)cc1 | 58% | 99% (active) | 79.5% (active)
3 | Nc1cn(C2OC(CC(c3ccccc3)(c3ccccc3)c3ccccc3)C(O)C2O)c(=O)[nH]c1=O (configuration not stated) | 97% (active) | 97% (active) | 34.9%
4 | C=C1CC/C=C(/C(=O)O)CC[C@H]2[C@@H]1CC2(C)C | 4% | 71% (active) | 60.1%
5 | O=[N+]([O-])c1c(Cl)c(Cl)c(O)c(Cl)c1Cl | 44% | 83% (active) | 78.7% (active)
6 | CC12CCC(C(Br)(Br)C1=O)C2(C)C (configuration not stated) | 17% | 46% | 59.4%
7 | C[C@]12C[C@H](c3ccccc3)Nc3ccccc3N1C(c1ccccc1)=NO2 | -13% | 80% (active) | 59.7%
8 | O=C(O)c1c2c(cc3c1CC1(Cc4ccccc4C1=O)C3)CCC2 (configuration not stated) | 21% | 21% | 89% (active)
9 | CC(C)(C)C(=O)CC(=O)C(F)(F)C(F)(F)C(F)(F)F.CC(C)(C)C(=O)CC(=O)C(F)(F)C(F)(F)C(F)(F)F.CC(C)(C)C(=O)CC(=O)C(F)(F)C(F)(F)C(F)(F)F.[Gd] | -9% | 85% (active) | 91.4% (active)
10 | COC(=O)c1ccc(NCC2=C(Br)C(=O)C=CC2=O)cc1Cl | 35% | 98% (active) | 77.6% (active)
11 | C/C(=N/NC(=S)N(C)C)c1ccccc1O | -34% | 9% | 86.3% (active)
12 | CC(=O)N1c2ccccc2Sc2c1ccc1ccccc21 | 5% | 95% (active) | 96.8% (active)
13 | O=P(C(=S)Nc1ccccc1Cl)(c1ccccc1)c1ccccc1 | 16% | 98% (active) | 90.5% (active)
14 | O=C1c2ccccc2C(O)(c2ccccc2)N1c1ccc([N+](=O)[O-])cc1 (configuration not stated) | 10% | 100% (active) | 99.3% (active)
